The sample as a whole holds a higher share of hits than the screen did.
D1 mod: D1 dopamine receptor (human) allosteric modulation. P21728. HEK293 D1, CRE-luciferase, dopamine EC30 potentiation; actives deviate in either direction. B-score at 10 µM. hit rate 5.9% among 58,000. AID 641;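 active = luminescence count or its row- and column-corrected plate score outside the 99.7% band of the plate's sample wells, on either side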
Target sequence (P21728 whole entry, looked up): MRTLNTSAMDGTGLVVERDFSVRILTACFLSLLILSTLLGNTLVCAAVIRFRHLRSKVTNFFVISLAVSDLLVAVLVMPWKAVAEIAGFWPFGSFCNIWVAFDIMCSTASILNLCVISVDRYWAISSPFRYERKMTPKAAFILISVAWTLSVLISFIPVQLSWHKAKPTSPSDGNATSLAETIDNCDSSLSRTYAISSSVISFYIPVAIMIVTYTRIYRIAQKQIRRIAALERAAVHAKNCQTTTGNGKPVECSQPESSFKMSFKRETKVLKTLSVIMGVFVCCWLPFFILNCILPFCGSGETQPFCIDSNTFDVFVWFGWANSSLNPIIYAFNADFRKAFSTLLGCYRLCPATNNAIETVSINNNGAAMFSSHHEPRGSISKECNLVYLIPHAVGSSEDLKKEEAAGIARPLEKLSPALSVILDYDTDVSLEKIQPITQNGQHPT
ROCK2 blocker: blocks human Rho kinase 2 activity; O75116; purified ROCK2, Kinase-Glo ATP depletion luminescence; inhibition, % at 6 µM; hit rate 0.35% among 60,000;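 active = inhibition above the screen-wide mean inhibition plus 3 SD, cut at about 18% in these data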;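 also: plate controls were DMSO wells for no effect and Y-27632 control wells after no-enzyme background subtraction for full effect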
hDAT+cocaine: human DAT dopamine uptake with cocaine, either direction; hit rate 1.3% among 110,000; LLC-PK1 hDAT cells, [14C]-dopamine uptake with cocaine IC80; actives deviate in either direction; Q01959; B-score at 10 µM; AID 449768;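 active = Z score or B-score, a plate-position-corrected score, falls beyond the plate's 99.7% confidence bounds, in either direction; inactive = both scores lie inside the 99.7% bounds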;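 also: scored against the spread of the other compound wells on the same plate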
PKA kinase inh: PKA (human) kinase inhibition; P17612; PKA Kemptide phosphorylation, Kinase-Glo ATP luminescence; inhibition, % at 6 µM; hit rate 0.1% among 65,000;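 active = inhibition above the screen-wide mean inhibition plus 3 SD, cut at about 21% in these data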
JNK3 inh: blocks human JNK3 kinase activity | P53779 | purified JNK3 kinase activity, HTS | inhibition, % at 8 µM | hit rate 0.61% among 60,000 | AID 746; in the data active = inhibition above about 17%;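 also: 0% = DMSO and 100% = reference inhibitor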
An asterisk follows results filed as active.

Screening CCN1CCN(CCNC(=O)c2ccc(CS(=O)(=O)c3ccccc3C)o2)CC1 returned D1 mod 0.376, ROCK2 blocker 6.0, hDAT+cocaine -0.242, PKA kinase inh 9.0 and JNK3 inh 2.9.
For CC(C)n1c(SCc2ccccc2F)nc2c1c(=O)n(C)c(=O)n2C the results were D1 mod 1.08, ROCK2 blocker 5.4, hDAT+cocaine 0.107, PKA kinase inh 6.8 and JNK3 inh 3.6.
`O=C(CSc1n[nH]c(-c2ccncc2)n1)c1ccccc1` gave D1 mod 0.61, ROCK2 blocker 105.1*, hDAT+cocaine 0.53, PKA kinase inh 43.1* and JNK3 inh -3.5.
NC(=O)c1c(NC(=O)Cc2cccs2)sc2c1CCC2 was read as D1 mod 2.37, ROCK2 blocker 6.5, hDAT+cocaine -0.701, PKA kinase inh 7.6 and JNK3 inh 31.4*.
For CCOC(=O)C1CCCCN1Cc1cc(OC)ccc1OC (configuration not stated) the results were hDAT+cocaine 1.05.
For CC(=O)Nc1ccc(S(=O)(=O)N2CCc3ccccc3C2)cc1 the results were hDAT+cocaine -8.79*.
CC1(C)Cc2c(c(-c3ccccc3Cl)[nH]c(=O)c2C#N)CO1 was read as ROCK2 blocker 3.6, hDAT+cocaine 1.96, PKA kinase inh -1.1 and JNK3 inh -3.7.
`Cc1ccccc1Cn1nnc(-c2cccc(C(=O)O)c2)n1` gave D1 mod -2.71*, ROCK2 blocker 3.8, hDAT+cocaine -0.116, PKA kinase inh 1.5 and JNK3 inh -7.8.
Screening C[C@H]1[C@@H](OC(=O)CCC(=O)O)O[C@@H]2OC3(C)CC[C@H]4[C@H](C)CC[C@@H]1[C@@]24OO3 returned hDAT+cocaine 0.581.
N#Cc1c(-c2ccccc2)nc(N2CCOCC2)[nH]c1=O was read as D1 mod 0.473, ROCK2 blocker 5.3, hDAT+cocaine 0.706, PKA kinase inh 7.3 and JNK3 inh 3.6.
`CN(C(=O)c1ccc2c(c1)OCO2)C1(C(=O)NC2CCCC2)CCCCC1` gave D1 mod -0.509, hDAT+cocaine -1.1 and PKA kinase inh 3.9.
For CC1CNCCN1S(=O)(=O)c1cccc2cnccc12 (configuration not stated) the results were D1 mod -0.0392, ROCK2 blocker 107.1*, hDAT+cocaine 0.0302, PKA kinase inh 46.0* and JNK3 inh -2.1.
For COC(=O)c1sccc1NC(=O)CN1CCN(c2ccc(F)cc2)CC1 the results were D1 mod -1.24, ROCK2 blocker 4.9, hDAT+cocaine 0.966, PKA kinase inh 7.2 and JNK3 inh 46.5*.
Screening CCn1c2ccccc2c2nnc(SCC(=O)NC(C(=O)OC)C(C)C)nc21 (configuration not stated) returned D1 mod 3.68*, ROCK2 blocker 5.6, PKA kinase inh 13.0 and JNK3 inh 2.3.
Cc1ccc(C)c(S(=O)(=O)C(C#N)c2nc3ccccc3nc2N2CC(C)OC(C)C2)c1 (configuration not stated) was read as D1 mod -2.66*, ROCK2 blocker 5.0, hDAT+cocaine 0.169, PKA kinase inh 5.6 and JNK3 inh 3.0.
Screening CCN(c1ccc(NC(=O)COC(=O)c2ccc3ccccc3n2)cc1)C(C)C returned hDAT+cocaine -2.75*.
For Cn1c(=O)[nH]c(=O)c2c1nc(N1CCCC1)n2CC(O)COc1ccccc1 (configuration not stated) the results were ROCK2 blocker 3.0, hDAT+cocaine 0.491, PKA kinase inh -4.1 and JNK3 inh 2.5.
For CC(C)CC(=O)Nc1ccc(-c2cn3ccsc3n2)cc1 the results were D1 mod -4.48*, ROCK2 blocker -5.7, hDAT+cocaine 0.21, PKA kinase inh -6.6 and JNK3 inh 0.4.
For Cc1c(C)n(C(=O)CN2CCC(C)CC2)c2ccccc12 the results were hDAT+cocaine 0.0803.
For COC(=O)C1=C(C(=O)OC)[C@@H]2N(C)c3ccc(OC)cc3[C@@]23C[C@@H](C(=O)OC)N(C(=O)NC2CCCCC2)C3=N1 the results were hDAT+cocaine 1.09.
CO/N=C/C(C#N)c1ncc(C(F)(F)F)cc1Cl (configuration not stated) was read as hDAT+cocaine -2.49*.
For c1c2c(cc3sc(N4CCOCC4)nc13)OCCO2 the results were D1 mod -4.87*, ROCK2 blocker -16.0, hDAT+cocaine 0.253, PKA kinase inh -1.3 and JNK3 inh -1.9.
Screening COCCN(CCOC)S(=O)(=O)c1ccc(C(=O)Nc2nc(-c3ccncc3)cs2)cc1 returned D1 mod 0.263, ROCK2 blocker 19.3*, hDAT+cocaine 0.122, PKA kinase inh 12.4 and JNK3 inh 5.7.
Screening CCn1c(N2CCC(Cc3ccccc3)CC2)nc2c1c(=O)[nH]c(=O)n2C returned D1 mod 0.0772, ROCK2 blocker -6.0, hDAT+cocaine -0.0198, PKA kinase inh -8.9 and JNK3 inh 0.6.
Screening Cc1nc2ccccc2c2nc(N)nn12 returned hDAT+cocaine 0.0265.
Screening CCC(=O)NC(C)C(c1cccs1)N1CCN(c2ccccc2)CC1 (configuration not stated) returned D1 mod 0.805, ROCK2 blocker -7.8, hDAT+cocaine -2.49, PKA kinase inh -0.4 and JNK3 inh -3.4.
Screening COc1cc(-n2c(=O)c3ccccc3n(Cc3cccnc3)c2=O)cc(OC)c1OC returned ROCK2 blocker 1.5, hDAT+cocaine -1.62, PKA kinase inh -1.8 and JNK3 inh 4.7.
Screening COc1cc(C(CCN2CCOCC2)c2c(OC)cc(OC)c3c(C)cc(=O)oc23)cc(OC)c1OC (configuration not stated) returned hDAT+cocaine 2.79*.
`Cc1ccnc(NC(=O)CSc2cc(=O)n(C)c3ccccc23)c1` gave D1 mod -0.277, ROCK2 blocker -5.2, hDAT+cocaine 0.0861, PKA kinase inh -7.1 and JNK3 inh 25.7*.
For CCOC(=O)c1[nH]c(C)c(C(=O)NCCCN2CCOCC2)c1C the results were D1 mod -0.526, ROCK2 blocker 5.4, hDAT+cocaine -5.03*, PKA kinase inh 3.1 and JNK3 inh 2.6.
`N#CC1=C(N)C(C#N)(C#N)C(c2cccnc2)C2CN(C(=O)OCc3ccccc3)CC=C12` (configuration not stated) gave hDAT+cocaine 3.92*.
Screening Cc1ccc(C(=O)OCc2cc3ccccc3[nH]c2=O)cc1 returned D1 mod -0.127, ROCK2 blocker -6.7, hDAT+cocaine -1.48, PKA kinase inh 1.1 and JNK3 inh 28.3*.
For COc1ccc(-c2nc(N3CCCC3)nc3nn4c(C)cc(C)nc4c23)cc1 the results were D1 mod -0.823, ROCK2 blocker 3.5, PKA kinase inh 8.4 and JNK3 inh -9.8.
`Cc1cc(C)cc(NC2=NC3(CCCCC3)N=C(N)N2)c1` gave D1 mod -5.3*, ROCK2 blocker 1.9, hDAT+cocaine 0.0925, PKA kinase inh 7.8 and JNK3 inh 0.2.
CCOc1ccc(NC(=O)c2ccccc2O)cc1 was read as D1 mod -4.71*, ROCK2 blocker -0.2, hDAT+cocaine 2.3, PKA kinase inh 9.0 and JNK3 inh 2.0.
Screening CCOC(=O)c1c(C)[nH]c(C(=O)CN2CCOCC2)c1C returned hDAT+cocaine -1.5 and PKA kinase inh 3.3.
Cn1c(CO)cnc1SCc1ccc(Cl)cc1 was read as hDAT+cocaine 1.27.
